Several values for one entry are separate records, joined by “and”; a condition that tells them apart may be missing. Equal entries are not always repeated. Records with an inconclusive call do not appear. Where a call stands in place of a potency, no number is given. More than one record can exist for a structure, and the calls need not agree. Activity calls are given as the source filed them. Calls come from the whole dose curve; as a rule, active = well fitted inhibition curve with a large enough effect; inconclusive = small, poorly fitted or top-dose-only effect; inactive = no such curve, though single readings can be large or run the other way.
Potency is the fitted concentration of half-maximal effect.

Sequence of M-phase phosphoprotein 8 (Homo sapiens) (Q99549 whole entry, looked up): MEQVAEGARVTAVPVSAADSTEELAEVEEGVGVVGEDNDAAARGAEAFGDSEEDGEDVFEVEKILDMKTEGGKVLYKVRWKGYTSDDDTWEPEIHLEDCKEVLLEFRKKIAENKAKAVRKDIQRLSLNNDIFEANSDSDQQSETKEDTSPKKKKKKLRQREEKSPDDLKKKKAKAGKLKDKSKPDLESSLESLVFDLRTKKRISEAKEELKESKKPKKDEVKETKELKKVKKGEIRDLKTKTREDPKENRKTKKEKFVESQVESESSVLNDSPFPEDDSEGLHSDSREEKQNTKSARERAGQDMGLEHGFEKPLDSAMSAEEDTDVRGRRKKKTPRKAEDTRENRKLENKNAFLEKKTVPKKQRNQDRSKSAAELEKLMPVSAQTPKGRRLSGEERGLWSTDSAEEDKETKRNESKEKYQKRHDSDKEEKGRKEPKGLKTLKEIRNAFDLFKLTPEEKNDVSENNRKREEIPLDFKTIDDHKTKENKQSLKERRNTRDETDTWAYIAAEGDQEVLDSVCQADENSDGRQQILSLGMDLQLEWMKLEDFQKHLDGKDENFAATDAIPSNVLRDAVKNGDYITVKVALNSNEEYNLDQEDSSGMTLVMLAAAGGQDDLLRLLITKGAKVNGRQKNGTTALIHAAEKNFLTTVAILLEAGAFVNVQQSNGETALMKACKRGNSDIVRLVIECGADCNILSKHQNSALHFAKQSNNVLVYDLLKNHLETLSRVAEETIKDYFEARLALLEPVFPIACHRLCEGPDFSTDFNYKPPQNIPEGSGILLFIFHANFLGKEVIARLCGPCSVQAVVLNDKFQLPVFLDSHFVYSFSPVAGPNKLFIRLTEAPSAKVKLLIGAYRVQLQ

The experiment concerns the target M-phase phosphoprotein 8 (Homo sapiens) (UniProt Q99549). Kind of experiment: qHTS Validation Assay for Inhibitors for MPP8 Chromodomain Interactions with Methylated Histone Tails (AID 488949). Note: nearly all actives have a fitted effect of over 55% in size. The note with it: AlphaScreen MPP8 binding to H3K9me3 peptide; series mostly up to 57.1 µM. The source says: As our understanding of epigenetics expands, it is becoming clear that players in this field are potential targets for drug development. This area of epigenetic therapy has established applications for the treatment of cancer and neurological diseases. We have been involved in this field for a number of years and have performed high-throughput screens to identify the first small molecule inhibitors of protein methyltransferases. These methyltransferases target multiple substrates, and thus regulate many arms of an epigenetic pathway. The methylation of different substrates often generates docking sites for effector proteins that harbor binding domains (chromo, tudor, PHD, MBT and ANK repeats). It has been proposed that the binding sites generated for different proteins by these post-translational modifcations mediate downstream effects on chromatin. Consistent with this theory, di- and tri-methylation of histone H3K9 facilitates the binding of heterochromatin protein HP1. The HP1 protein harbors a chromodomain that is responsible for the methyl-dependent interaction between HP1 and lysine 9 of histone H3. HP1 was first described in flies as a heterochromatin associated protein that can regulate gene silencing. It harbors a chromodomain that binds H3K9me3. In addition, it harbors a chromoshadow domain that interacts with a large number of proteins that are involved in heterochromatin formation and gene repression. There are three highly related HP1 isoforms. All three variants are associated with pericentric heterochromatin and it is not clear whether they have specific or redundant functions. MPP8 is also involved in the repression of gene in euchromatic regions (unpublished data) and like HP1 its chromodomain binds H3K9me3. MPP8 harbors an ankyrin repeat region that is likely involved in binding and recruiting interacting proteins with transcriptional repressive function, much like the chromoshadow domain of HP1 does. We hypothesize that by inhibiting specific protein-protein interactions we will be able to develop compounds that block a single arm of an epigenetic pathway. The specificity attained by blocking a single protein-protein interaction will be far greater than that attained by blocking the enzyme that regulates one of many interactions. Low-affinity protein-protein interactions (Kd in the single- to double-digit micromolar range) such as those discussed here have been very difficult to assay by traditional techniques such as fluorescence polarization or fluorescence resonance energy transfer. We have developed a sensitive chemiluminescence-based assay (Quinn, et al. 2009), which serves as the starting point for this project. The following is a validation assay to identify lead compounds that can block methyl-dependent protein-protein interactions (specifically MPP8), which can be used as probes to analyze these methyl-driven interactions and perhaps even developed into targeted epigenetic therapies. Assay Provider: Mark T. Bedford, MD Anderson Screening Center PI: Austin, C.P. Screening Center: NIH Chemical Genomics Center [NCGC]
To each well, 2 uL of MPP8 protein (final 50 nM) and 1 uL biotinylated histone peptide trimethylated at Lys9 [b-H3(1-18)K9me3] (final 50 nM) was added in 1x PBS buffer, pH 7.4, containing 0.01% Tween-20 using a nanoliter dispenser. Formation of a protein-peptide complex proceeded at room temperature for 30 min. A Kalypsys pin-tool was employed to transfer 23 nL of library compound solution in DMSO to each well. Aurintricarboxylic acid (ATA) was used as an intraplate control with a 12-point titration in duplicate. Following a 30 min incubation of the protein-peptide complex with compounds at room temperature, a mixture of 40 ug/mL each streptavidin-coated donor and nickel chelate acceptor AlphaScreen beads (final 10 ug/mL) was added in a 1 uL dispense for a final volume of 4 uL. Plates were incubated protected from the light for 30 min at room temperature. […]
For orientation: In qHTS, concentration-response curves come from the screen itself.
For `CC(C)(Oc1ccc(C2CC2(Cl)Cl)cc1)C(=O)O` (stereo not given), the Potency was 39.8 µM (active) and inactive. Turning to `COc1ccccc1OCCNCC(O)COc1cccc2[nH]c3ccccc3c12` (stereo not given), the Potency result is “inactive”. The same measure for `CN(C)c1nc(N(C)C)nc(N(C)C)n1`: “inactive”; for `O=C(Nc1ccc([N+](=O)[O-])cc1Cl)c1cc(Cl)ccc1O`: “inactive”; for `O=C1c2c(O)ccc(O)c2C(=O)c2c(NCCNCCO)ccc(NCCNCCO)c21`: 2.82 µM (active) and 6.7 µM (active). The same measure for `Fc1ccc([C@@H]2CCNC[C@H]2COc2ccc3c(c2)OCO3)cc1`: 35.5 µM (active); for `OCCN(CCO)c1nc(N2CCCCC2)c2nc(N(CCO)CCO)nc(N3CCCCC3)c2n1`: “inactive”; for `Nc1nnc(-c2cccc(Cl)c2Cl)c(N)n1`: “inactive”. The same measure for `CN1CCN(CCCN2c3ccccc3Sc3ccc(Cl)cc32)CC1`: 25.1 µM (active) and 15 µM (active).

As for `NC(=O)OCC(COC(N)=O)c1ccccc1`, the Potency entry was “inactive”. As to `Clc1ccccc1C(c1ccccc1)(c1ccccc1)n1ccnc1`, the Potency entry is “inactive”. The same measure for `NCCCCCC(=O)O`: “inactive”; for `CN1CCN2c3ccccc3Cc3ccccc3C2C1` (stereo not given): “inactive”; for `O=C(C1CCCCC1)N1CC(=O)N2CCc3ccccc3C2C1` (stereo not given): “inactive”. Regarding `Cc1cn([C@H]2C=C[C@@H](CO)O2)c(=O)[nH]c1=O`, the Potency result was “inactive”.

Turning to `CC(C)NCC(O)c1ccc(O)c(O)c1` (stereo not given), the Potency result was “inactive”. `CN(Cc1cnc2nc(N)nc(N)c2n1)c1ccc(C(=O)N[C@@H](CCC(=O)O)C(=O)O)cc1`: the Potency was 79.4 µM (active) and inactive. The same measure for `Cn1c(=O)c2[nH]cnc2n(C)c1=O`: “inactive”. The same measure for `CNCCCC12CCC(c3ccccc31)c1ccccc12`: “inactive”. The same measure for `COc1ccc2c(c1)c(CC(=O)O)c(C)n2C(=O)c1ccc(Cl)cc1`: “inactive”; for `COc1cc2nc(N3CCN(C(=O)C4COc5ccccc5O4)CC3)nc(N)c2cc1OC` (stereo not given): “inactive”. Take `COc1ccc(C2CNC(=O)C2)cc1OC1CCCC1` (stereo not given): the Potency result was “inactive”.

`NC12CC3CC(CC(C3)C1)C2`: the Potency entry is “inactive”.

Consider `CC(C)NCC(O)COc1ccc(CCOCC2CC2)cc1` (stereo not given), for which the Potency entry was “inactive”. For `CCOC(=O)C(C)(C)Oc1ccc(Cl)cc1`, the Potency entry was “inactive”. In the case of `O=C1N(c2ccccc2)c2ccccc2C1(Cc1ccncc1)Cc1ccncc1`, the Potency entry was “inactive”. The same measure for `CCN1CCCC1CNC(=O)c1cc(S(=O)(=O)CC)c(N)cc1OC` (stereo not given): “inactive”; for `CCc1cccc2c3c([nH]c12)C(CC)(CC(=O)O)OCC3` (stereo not given): “inactive”; for `NCCc1cnc[nH]1`: “inactive”. The same measure for `COC(=O)Nc1nc2ccc(C(=O)c3cccs3)cc2[nH]1`: “inactive”; for `Nc1c2c(nc3ccccc13)CCCC2`: “inactive”. `Cc1cc(C(C)(C)C)c(O)c(C)c1CC1=NCCN1`: the Potency entry is “inactive”. The same measure for `CCC1(c2ccccc2)C(=O)NCNC1=O`: “inactive”; for `C[C@H]1c2cccc(O)c2C(O)=C2C(=O)[C@]3(O)C(O)=C(C(N)=O)C(=O)[C@@H](N(C)C)[C@@H]3[C@@H](O)[C@@H]21`: “inactive”.

Regarding `CCOC(=O)Nc1ccc(NCc2ccc(F)cc2)nc1N`, the Potency is 39.8 µM (active) and inactive.

In the case of `O=C(c1ccc(OCCN2CCCCC2)cc1)c1c(-c2ccc(O)cc2)sc2cc(O)ccc12`, the Potency is 20 µM (active). The same measure for `CC(C(=O)O)c1cccc(C(=O)c2ccccc2)c1` (stereo not given): “inactive”; for `COc1cc2c(c(OC)c1OC)-c1ccc(OC)c(=O)cc1[C@@H](NC(C)=O)CC2`: “inactive”; for `COc1cc2nc(N(C)CCCNC(=O)C3CCCO3)nc(N)c2cc1OC` (stereo not given): “inactive”. In the case of `CN(C)CCC=C1c2ccccc2C=Cc2ccccc21`, the Potency result was “inactive”.

The values are drawn from PubChem BioAssay (NCATS).
